Each structure is given as a SMILES string. Results filed as inconclusive are left out. Values without a mark were called inactive. The call rests on the fitted dose curve; in most records, active means well fitted curve in the direction sought with a large enough effect in the main read-out, with a control signal flat (not every such curve was filed as active); inconclusive means small, poorly fitted or top-dose-only effect, or effect the other way, or a change in a side signal; inactive means no such curve, though single readings can be large or run the other way.

The nature of the assay: qHTS Validation Assay to Find Inhibitors of Chronic Active B-Cell Receptor Signaling (AID 485345). Particulars: ABC-DLBCL cells, chronic BCR signaling reporter, CBG luciferase; series mostly up to 46.1 µM; activity change: at the top concentration. The source says: NIH Molecular Libraries Probe Production Network [MLPCN]
NIH Chemical Genomics Center [NCGC]
PI Name: Dr. R. Eric Davis
Diffuse large B-cell lymphoma (DLBCL) is the most common category of non-Hodgkin lymphoma, with ~20,000 new cases per year in the United States. DLBCL should be regarded as a collection of different neoplasms. Microarray gene expression analysis has defined two principal types of DLBCL, named for their similarity to normal B cell stages or activation states: a germinal center B-cell (GCB) type, and an activated B-cell (ABC) type. In ABC-DLBCL, a constitutive high-level activity of the NF-kappaB family of transcription factors has been observed (1) and NF-kappaB target genes are more highly expressed in ABC primary tumors than in GCB tumors. Functional studies have shown a constitutive high-level activity of the IkappaB (inhibitor of kappa-B) kinase (IKK) complex. […] Further analysis of DLBCL primary tumors for NF-kappaB target gene expression imply that although CARD11 is required for constitutive IKK activity in all ABC-DLBCL lines, mutations in CARD11 may be the root cause of IKK activation only in lines or tumors with such mutations. In other words, CARD11 mutations may explain NF-kappaB activation in only 10% of ABC-DLBCL cases. […] This process has been termed 'chronic active BCR signaling' (CABS).
The goal of this screen is to find small-molecule inhibitors of the CABS pathway found in ABC-DLBCL lines using a cell-based assay that measures IkappaBalpa stability, which has already been extensively validated in the OCI-Ly3 line (PubChem AID:445; REF: 4).
A cell-sensor assay for I-kappa-B-alpha stabilization has been developed. The assay uses green (CBG68) and red (CBR) emitting beetle luciferases [Chroma-GloTM developed by Promega Corp.] where the green luciferase is fused to IkappaBalpha and the red luciferase is present in its native state. Both luciferase genes are stably present in the TMD8 human ABC DLBCL cell line, but their expression is under the control of tetracycline-inducible promoters. Following the addition of doxycycline to induce expression of the luciferases, the green luminescence in control cultures rises only slowly because the CBG fusion partner IkappaBalpha is targeted by IKK activity for rapid degradation. In contrast, green luminescence rises rapidly in the presence of proteasome inhibitors or IKK inhibitors. The rise in red luminescence of CBR is not affected by proteasome or IKK inhibitors, and serves as normalization for cell number and nonspecific effects. Compounds were screened as a concentration-titration series that ranged from 46 uM to 3 nM.
NCGC Assay Protocol Summary:
Cells were seeded in 1536-well plates at 5000 cells/4uL in IMDM medium containing 0.5% FBS, w/o phenol red, 1% penicillin/streptomycin. Then, 23 nL of compounds or DMSO were delivered to each well using a pin tool. One uL 20ng/ml doxycycline was then dispensed into white solid 1536-well plates and the plates were incubated at 37C/5% C02 in a cell incubator for 4 hrs. Then 4 uL luminescent substrate mix (in-house prepared: 150 mM Tris-Cl, pH 7.6, 3 mM MgCl2, 1% Triton X-100, 5 mM DTT, 0.2 mM CoA, 0.15 mM ATP, 5 mM D-luciferin, final concentrations) was added to each well. The plate was incubated at r.t. for 10-15 min. The plates were measured on a ViewLux plate reader for green luminescence (540/20 nm filter) and red luminescence (618/8 nm filter). The green and red luminescent signals were corrected for red and green luminescence filter overlap using previously determined filter calibration constants (determined using the procedure outlined in the Promega Technical Manual; REF 4). The %Activity was determined from the ratio of corrected green/red luminescent values. MG132 were used as control. Green luminescent and ratio %Activity was determined by normalizing to the difference in signal between basal cells (0% Activity) and cells incubated with 10 uM of the proteasome inhibitor MG-132 (100% Activity). […]
Consider `NC(=O)c1cccc(N)c1`, for which the “activity change” value was -1.47%.

As to `CCN(CC)CC#CCOC(=O)C(O)(c1ccccc1)C1CCCCC1` (stereo not given), the “activity change” value was -5.01%.

For the compound `CC1=C(C(=O)O)N2C(=O)[C@@H](NC(=O)C(N)c3ccccc3)[C@H]2SC1` (stereo not given in full), the “activity change” value is -6.34%.

With `CCN1CCCC1CNC(=O)c1cc(S(N)(=O)=O)ccc1OC` (stereo not given), the “activity change” value was -2.75%.

On to `NC(=O)c1ccc2[nH]ccc2c1`, for which the “activity change” value was -2.64%.

With `O=C(O)C1CCCN(CCC=C(c2ccccc2)c2ccccc2)C1` (stereo not given), the “activity change” value is -5.61%.

For the compound `CC(C)NCC(O)c1ccc(NS(C)(=O)=O)cc1` (stereo not given), the “activity change” value is -12%.

In the case of `N[C@@H](Cc1ccc(O)c(O)c1)C(=O)O`, the “activity change” value is -4.11%.

As to `CCCCS(=N)(=O)CCC(N)C(=O)O` (stereo not given), the “activity change” value was 1.02%.

Take `Nc1nc(N)c2nc(CNc3ccc(C(=O)NC(CCC(=O)O)C(=O)O)cc3)cnc2n1` (stereo not given): the “activity change” value is 2.85%.

The values are drawn from PubChem BioAssay (NCATS).
